From PubChem BioAssay AID504847 (National Center for Advancing Translational Sciences (NCATS), 2011)
About 3,700 (0.93%) of roughly 400,000 compounds were called active. Another 3% or so got no clear call; they are omitted. Calls come from the whole dose curve; as a rule, active = well fitted inhibition curve with a large enough effect; inconclusive = small, poorly fitted or top-dose-only effect, or another doubt; inactive = no such curve, though single readings can be large or run the other way. What follows is part of a selection rich in actives, with near analogues and random picks from the rest. Where a structure was tested more than once in an assay, its records may differ in their call.
% is set by controls: 0 for no effect and ±100 for the full control effect; potency is the fitted concentration of half-maximal effect.

What follows are compounds tested against Vitamin D3 receptor (Homo sapiens) (UniProt P11473) (assay: Inhibitors of the vitamin D receptor (VDR): qHTS). Settings: VDR-SRC2-3 peptide fluorescence polarization, 2 h; max response, negative = inhibition: active compounds read low.
Vitamin D3 receptor (Homo sapiens), sequence (P11473 whole entry, looked up): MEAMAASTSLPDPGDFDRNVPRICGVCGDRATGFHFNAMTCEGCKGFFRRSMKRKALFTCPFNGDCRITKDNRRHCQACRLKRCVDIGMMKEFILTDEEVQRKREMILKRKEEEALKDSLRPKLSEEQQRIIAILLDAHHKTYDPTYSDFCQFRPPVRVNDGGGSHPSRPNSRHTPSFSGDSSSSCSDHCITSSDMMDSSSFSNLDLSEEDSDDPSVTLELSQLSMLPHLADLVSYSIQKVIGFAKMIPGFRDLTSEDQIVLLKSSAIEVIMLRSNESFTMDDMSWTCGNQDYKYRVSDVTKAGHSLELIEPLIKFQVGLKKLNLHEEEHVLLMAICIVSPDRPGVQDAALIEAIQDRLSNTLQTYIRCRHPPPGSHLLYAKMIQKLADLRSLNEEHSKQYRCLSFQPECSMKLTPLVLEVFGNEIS
In short: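 Fluorescence polarization assay measuring small-molecule disruption of VDR binding to the coregulator peptide SRC2-3. Compounds were pin-transferred (23 nl) into the reagent mix and incubated 2 h at room temperature before reading.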
With `CCn1cc(CCC(=O)NCc2ccc(F)cc2)c2ccccc21` the max response, negative = inhibition was -3.64% (inactive).
`Cc1c2cnn(-c3ccccc3)c(=O)c2c(C)n1C(C)C(=O)Nc1ccc(Br)cc1F` (stereo not drawn) was tested, and the max response, negative = inhibition was 11.8% (inactive).
For `O=C(c1ccco1)N(Cc1cccs1)c1ccc(O)cc1`, the max response, negative = inhibition was -6.28% (inactive).
`CCS(=O)(=O)c1ncc(N(Cc2ccc(F)cc2)Cc2ccco2)c(C(=O)Nc2cc(C)ccc2C)n1` was tested, and the max response, negative = inhibition was -5.22% (inactive).
With `Cc1ccc(-c2nnc3c4ccccc4c(C)nn23)cc1NC(=O)c1cccc(Br)c1` the max response, negative = inhibition was -6.72% (inactive).
`O=C(Nc1cc(C(=O)Nc2ccc(S(=O)(=O)O)cc2)cc(C(=O)Nc2ccc(S(=O)(=O)O)cc2)c1)Nc1cc(C(=O)Nc2ccc(S(=O)(=O)O)cc2)cc(C(=O)Nc2ccc(S(=O)(=O)O)cc2)c1` was tested, and the max response, negative = inhibition was 4.66% (inactive).
In the case of `Cc1ccc(Cl)cc1N1CCN(C(=O)c2cn(C)c3ccc(S(=O)(=O)N(C)C4CCCCC4)cc3c2=O)CC1`, the max response, negative = inhibition is reported as -5.35% (inactive).
In the case of `COc1ccc(C2Nc3ccc(NC(=O)COC(C)=O)cc3C(=O)N2Cc2ccccc2)cc1COc1ccc(NC(C)=O)cc1` (stereo not drawn), the max response, negative = inhibition is reported as -2.53% (inactive).
With `N#Cc1ccccc1Cn1cnc2nc3c(cc2c1=O)CCCC3` the max response, negative = inhibition was -2.58% (inactive).
With `Nc1ncc(S(=O)(=O)Nc2ccc(OC(F)(F)F)cc2)cn1` the max response, negative = inhibition was 5.75% (inactive).
In the case of `Cc1ccc(NC(=O)C(=O)NCC(c2cccnc2)N2CCOCC2)cc1` (stereo not drawn), the max response, negative = inhibition is reported as 7.68% (inactive).
`C[C@]12CC[C@@H]3c4ccc(O)cc4C[C@@H](CCCCCCCCCS(=O)CCCC(F)(F)C(F)(F)F)C3[C@@H]1CC[C@@H]2O` (stereo partly drawn) was tested, and the max response, negative = inhibition was -2.01% (inactive).
For `Nc1nc2nc(Cl)[nH]c2c(=O)[nH]1`, the max response, negative = inhibition was -11.6% (inactive).
`O=c1[nH]c(/C=C\c2cccc(C(F)(F)F)c2)nc(O)c1[N+](=O)[O-]` was tested, and the Potency was 44.7 µM (active).
`O=c1[nH]c2ccccc2s1` was tested, and the max response, negative = inhibition was 1.06% (inactive).
For `C=CCOc1ccc(/C=N/NC(=O)C(C)Sc2ccccn2)cc1OCC` (stereo not drawn), the max response, negative = inhibition was -3.04% (inactive).
With `Cc1ccc(S(=O)(=O)c2nc(-c3cccs3)oc2N2CCCCC2)cc1` the max response, negative = inhibition was 28.2% (inactive).
For `CSc1sc(C(=O)NC(=O)NCc2cccnc2)c(C)c1-c1ccon1`, the max response, negative = inhibition was 1.93% (inactive).
With `COc1cccc(C(=O)NCCS(=O)(=O)NCC2CCCO2)c1` (stereo not drawn) the max response, negative = inhibition was -19.7% (inactive).
For `CCOC(=O)C1Sc2[nH]c(=O)sc2C(c2ccc(Cl)cc2)C1C(=O)OCC` (stereo not drawn), the Potency was 79.4 µM (active).
With `CSc1nnc(NC(=O)c2nc(S(=O)(=O)Cc3ccc(C)cc3)ncc2Cl)s1` the Potency was 11.2 µM (active).
`Cc1cccc(C=CC(=O)c2ccc(Cl)cc2)c1` was tested, and the Potency was 20 µM (active).
`Cc1ccc(C)c(N2CCN(S(=O)(=O)c3ccc4c(c3)C(C(C)C)C(=O)N4)CC2)c1` (stereo not drawn) was tested, and the max response, negative = inhibition was 8% (inactive).
With `CN(Cc1ccco1)c1cc(-c2ccccc2C(F)(F)F)ncn1` the Potency was 39.8 µM (active).
With `O=C(Cn1cnc2c(OCc3ccccc3)ncnc21)NCCCn1ccnc1` the max response, negative = inhibition was 6.56% (inactive).
`CC1=C(c2ccc(C)c(C)c2)S(=O)(=O)NC1=NCc1ccccc1Cl` was tested, and the max response, negative = inhibition was 4.51% (inactive).
`Cc1cc(C)nc(NS(=O)(=O)c2ccc(NC(=O)c3cc(=O)c4ccc(C)c(C)c4o3)cc2)n1` was tested, and the max response, negative = inhibition was 19.7% (inactive).
For `C#CC(C)(CC)NC(=O)Cn1nnc(-c2ccc(OCc3c(F)cccc3Cl)cc2)n1` (stereo not drawn), the max response, negative = inhibition was 15.5% (inactive).
In the case of `Cc1nnc(NC(=O)C(c2ccccc2)c2ccccc2)s1`, the max response, negative = inhibition is reported as 13.7% (inactive).
`CCc1ccc(OCCCn2c(CCCNC(=O)C3CCCCC3)nc3ccccc32)cc1` was tested, and the max response, negative = inhibition was -1.15% (inactive).
`COc1ccc(-n2ccnc(NCCc3ccc(Cl)cc3)c2=O)cc1OC` was tested, and the max response, negative = inhibition was 6.6% (inactive).
`CCC(=O)N1CCc2cc(Br)cc(S(=O)(=O)CCC(=O)NCc3ccccc3OC)c21` was tested, and the max response, negative = inhibition was -6.5% (inactive).
In the case of `CCCCNC(=O)Cn1c(SCc2cccc(Cl)c2)nc2ccncc21`, the max response, negative = inhibition is reported as -15.1% (inactive).
For `O=C(NCc1ccccc1)c1cccc(NC(=O)N2CCSc3ncccc32)c1`, the max response, negative = inhibition was 4.27% (inactive).
`O=C(c1cc(-c2ccc(F)cc2)on1)N1CCN(c2ccc(F)cc2)CC1` was tested, and the Potency was 70.8 µM (active) and the max response, negative = inhibition was -26.1% (inactive).
In the case of `COc1cc(C(=O)Nc2ccc(OCc3cc(=O)n4ccc(C)cc4n3)cc2)cc(OC)c1OC`, the max response, negative = inhibition is reported as 15.3% (inactive).
For `O=C(c1cc(-c2ccc(Cl)cc2)on1)N1CCN(c2ccccc2)CC1`, the max response, negative = inhibition was 0.117% (inactive).
`CO[C@@]12[C@@H](COC(N)=O)C3=C(C(=O)C(C)=C(N)C3=O)N1C[C@@H]1N[C@@H]12` was tested, and the max response, negative = inhibition was 1.74% (inactive).
In the case of `COc1ccc(NC(=O)CSc2nnc(-c3nnn(-c4ccc(F)cc4)c3C)o2)cc1`, the max response, negative = inhibition is reported as 15.3% (inactive).
In the case of `COc1ccc(OC)c(-c2noc(N3CCN(c4cc(Cl)ccc4C)CC3)n2)c1`, the max response, negative = inhibition is reported as 13.2% (inactive).
For `CCOc1cc(-c2nnc(SCC(=O)NC3CCCCC3)nc2-c2ccc(OC)c(OCC)c2)ccc1OC`, the max response, negative = inhibition was 15.8% (inactive).
In the case of `Cc1ccc(/C=N/NC(=O)CSc2nc3ccccc3o2)cc1`, the Potency is reported as 79.4 µM (active).
`COc1ccc(NC(=O)c2sc3nc[nH]c(=O)c3c2C)cc1` was tested, and the max response, negative = inhibition was 6.76% (inactive).
In the case of `COc1ccc(OCc2n[nH]c(=S)n2N)cc1`, the Potency is reported as 35.5 µM (active).
With `CCCN(CCC)CCCNC(=O)Cn1ncc2c3ccccc3n(Cc3ccccc3)c2c1=O` the max response, negative = inhibition was 11.1% (inactive).
In the case of `O=[N+]([O-])/C=C/c1ccc2c(ccn2Cc2ccccc2)c1`, the Potency is reported as 6.31 µM (active).
In the case of `CCOc1ccc(NC(=O)Cn2c(C)ccc(C#N)c2=O)cc1`, the max response, negative = inhibition is reported as -0.0869% (inactive).
`COc1cccc(NCCC(=O)c2cccc([N+](=O)[O-])c2)c1` was tested, and the Potency was 79.4 µM (active).
With `CCCCOc1ccc(Cn2c(=O)oc3ccc(C)cc32)cc1OC` the max response, negative = inhibition was -6.99% (inactive).
With `COc1ccc(Cc2n[nH]c(=S)n2NC(=O)Nc2ccc(C)cc2)cc1` the max response, negative = inhibition was -6.31% (inactive).
With `CCC(CC)c1nnc(NC(=O)C2CCN(C(=O)c3ccco3)CC2)s1` the Potency was 89.1 µM (active).
With `O=C(Nc1cccc2cccnc12)C(F)(F)F` the max response, negative = inhibition was 3.86% (inactive).
In the case of `CC1=NN(c2ccc(Cl)c(C(=O)O)c2)C(=O)/C1=C/c1ccc(-c2ccccc2[N+](=O)[O-])o1`, the Potency is reported as 50.1 µM (active).
In the case of `CCOC(=O)c1ccc(NC(=O)C2CC(=O)N(c3ccc4c(c3)OCCO4)C2)cc1` (stereo not drawn), the max response, negative = inhibition is reported as -6.01% (inactive).
For `COc1ccccc1NC(=O)C(=O)c1cc(C)n(-c2ccccc2F)c1C`, the max response, negative = inhibition was 14.8% (inactive).
`O=Cc1cn(-c2ccccc2)nc1-c1ccccn1` was tested, and the max response, negative = inhibition was 0.792% (inactive).
For `Cc1ccn2c(Nc3ccc4c(c3)OCCO4)c(-c3ccc(C)s3)nc2c1`, the max response, negative = inhibition was -0.614% (inactive).
